Assay results published in PubChem BioAssay (Tox21).
Several values for one entry are separate records, joined by “and”; a condition that tells them apart may be missing. Equal entries are not always repeated. Results filed as inconclusive are left out. A structure can be active in one record and inactive in another. Activity calls are given as the source filed them. Unless noted, the call rests on the fitted dose curve; in most records, active means well fitted curve in the direction sought with a large enough effect in the repeat runs; inconclusive means weak or mixed curves; inactive means no such curve, though single readings can be large; an effect the other way counts as inactive or inconclusive.

Legend:
[1] = qHTS assay to identify aromatase inhibitors - cell viability counter screen (AID 743084);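 further: cells stimulated with testosterone during compound exposure; nearly all actives have a fitted effect of over 55% in size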; further: potency means the concentration at half of the fitted maximal effect
[2] = target: Aryl hydrocarbon receptor (Homo sapiens) (UniProt P35869); experiment: qHTS assay to identify small molecule that activate the aryl hydrocarbon receptor (AhR) signaling pathway (AID 743085); further: nearly all actives have a fitted effect of over 15% in size; further: potency means the concentration at half of the fitted maximal effect;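 on activation: HG2L7.5c1 human HepG2 liver cells with stably integrated DRE-driven firefly reporter; series mostly up to about 70 µM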
How it was run: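 Luminescence (ONE-Glo) from a dioxin-responsive-element luciferase reporter in HG2L7.5c1 HepG2 cells after 24 hr compound exposure at 37C; viability measured by CellTiter-Fluor fluorescence beforehand.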

[3] = qHTS assay to identify small molecule that activate the aryl hydrocarbon receptor (AhR) signaling pathway - cell viability counter screen (AID 743086); further: nearly all actives have a fitted effect of over 45% in size; further: potency means the concentration at half of the fitted maximal effect
How it was run: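 HepG2-AhR-luc (HG2L7.5c1) cells, 4000/well, were preincubated 5 h at 37C, exposed to compound in qHTS format for 24 hr at 37C, then given CellTiter-Fluor for 30 min; viability was read as fluorescence in the reporter wells.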

[4] = qHTS assay to identify small molecule antagonists of the peroxisome proliferator-activated receptor gamma (PPARg) signaling pathway - cell viability counter screen (AID 743194); further: nearly all actives have a fitted effect of over 55% in size; further: potency means the concentration at half of the fitted maximal effect
How it was run: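 PPARg-UAS-bla HEK293H cells were plated, rested 5 h at 37 C, then treated with compounds plus rosiglitazone (50 nM final) for 17 h at 37 C; viability was then read by CellTiter-Glo luminescence after 30 min at room temperature.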

[5] = qHTS assay for small molecule agonists of the antioxidant response element (ARE) signaling pathway - cell viability counter screen (AID 743203; calls by dose curve; further: nearly all actives have a fitted effect of over 55% in size; further: potency means the concentration at half of the fitted maximal effect)
How it was run: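 Cells (ARE-bla HepG2, 2,000/well) receive DMSO-dissolved compounds after a 5 hrs rest. Plates incubate 16 hrs at 37C/5% CO2. CellTiter-Glo luminescence is then recorded after 30 min at room temperature.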

[6] = qHTS assay to identify small molecule agonists of the peroxisome proliferator-activated receptor delta (PPARd) signaling pathway - cell viability counter screen (AID 743211); further: nearly all actives have a fitted effect of over 55% in size; further: potency means the concentration at half of the fitted maximal effect
How it was run: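 Viability was measured as CellTiter-Glo luminescence (30 min, room temperature) in the same wells as the beta-lactamase readout. GeneBLAzer PPARd UAS-bla HEK293H cells received compound after 5 h plating and were incubated 17 h at 37 C.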

[7] = qHTS assay to identify small molecule antagonists of the peroxisome proliferator-activated receptor delta (PPARd) signaling pathway - cell viability counter screen (AID 743213); further: nearly all actives have a fitted effect of over 50% in size; further: potency means the concentration at half of the fitted maximal effect
How it was run: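 CellTiter-Glo was added to PPARd-bla HEK293H wells following 17 h compound treatment in the presence of 300 nM L165041. Luminescence was recorded after 30 min at room temperature.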

[8] = target: Bile acid receptor (Homo sapiens) (UniProt Q96RI1); experiment: qHTS assay to identify small molecule antagonists of the farnesoid-X-receptor (FXR) signaling pathway (AID 743217; active means well fitted inhibition curve with a large enough effect in the signal ratio in the repeat runs, not every such curve was filed as active; the % refers to the signal ratio; further: potency means the concentration at half of the fitted maximal effect)
How it was run: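 Beta-lactamase reporter under UAS control in HEK 293T cells; compound exposure 16 h at 37 °C in the presence of chenodeoxycholic acid (50 uM final); signal from B/G FRET substrate after 2 h at room temperature.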

[9] = qHTS assay to identify small molecule agonists of the farnesoid-X-receptor (FXR) signaling pathway - cell viability counter screen (AID 743218); further: nearly all actives have a fitted effect of over 45% in size; further: potency means the concentration at half of the fitted maximal effect
How it was run: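 In GeneBLAzer FXR-UAS-bla HEK 293T cells, compounds act for 16 h at 37 C. Cell viability is then scored in the reporter wells by CellTiter-Glo, 30 min at RT, luminescence.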

[10] = qHTS assay to identify small molecule antagonists of the farnesoid-X-receptor (FXR) signaling pathway - cell viability counter screen (AID 743221; active means well fitted cell-killing curve with a large enough effect in the repeat runs, not every such curve was filed as active; further: nearly all actives have a fitted effect of over 50% in size; further: potency means the concentration at half of the fitted maximal effect)
How it was run: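 Cytotoxicity counter screen run in the FXR-bla reporter wells: HEK 293T cells exposed to compound with 50 uM (final) chenodeoxycholic acid for 16 h, 37 C, then viability measured by CellTiter-Glo luminescence after 30 min, room temperature.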

[11] = qHTS assay for small molecule activators of the heat shock response signaling pathway - cell viability counter screen (AID 743209); further: nearly all actives have a fitted effect of over 50% in size; further: potency means the concentration at half of the fitted maximal effect
How it was run: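 Quantitative HTS format, Tox21 10K library. HeLa cells carrying an HSE-driven beta-lactamase reporter were treated 5 h at 37 C, then assessed for viability by CellTiter-Glo luminescence.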

[12] = target: Vitamin D3 receptor (Homo sapiens) (UniProt P11473); experiment: qHTS assay to identify small molecule antagonists of the vitamin D receptor (VDR) signaling pathway (AID 743223; active means well fitted inhibition curve with a large enough effect in the signal ratio in the repeat runs, not every such curve was filed as active; the % refers to the signal ratio; further: potency means the concentration at half of the fitted maximal effect)
How it was run: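 Antagonist mode: compound added to VDR-bla cells alongside agonist 1alpha,25-dihydroxyvitamin D3 (3 nM final), incubation 16 h at 37C. Read-out is LiveBLAzer FRET fluorescence, 2 h at room temperature.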

[13] = target: Peroxisome proliferator-activated receptor delta (Homo sapiens) (UniProt Q03181); experiment: qHTS assay to identify small molecule agonists of the peroxisome proliferator-activated receptor delta (PPARd) signaling pathway (AID 743212; calls by dose curve)
How it was run: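 GeneBLAzer PPARd UAS-bla HEK293H cells (beta-lactamase reporter under UAS control), plated and rested 5 h at 37 C, then exposed to compounds in DMSO at 37 C; LiveBLAzer B/G FRET substrate added, 2 h room temperature, fluorescence read.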

[14] = target: Bile acid receptor (Homo sapiens) (UniProt Q96RI1); experiment: qHTS assay to identify small molecule agonists of the farnesoid-X-receptor (FXR) signaling pathway (AID 743220; active means well fitted activation curve with a large enough effect in the signal ratio in the repeat runs, not every such curve was filed as active; the % refers to the signal ratio)
How it was run: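 Beta-lactamase reporter under UAS control in GeneBLAzer FXR HEK 293T cells (5000/well) measured with LiveBLAzer FRET substrate after 2 h at room temperature. Compound exposure lasted 16 h at 37C.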

[15] = target: Vitamin D3 receptor (Homo sapiens) (UniProt P11473); experiment: qHTS assay to identify small molecule agonists of the vitamin D receptor (VDR) signaling pathway (AID 743222; calls by dose curve)
How it was run: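 Agonist activity measured in VDR-bla reporter cells. Exposure 16 h, 37C, 5% CO2; detection by B/G FRET substrate, 2 h RT.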

[16] = target: Peroxisome proliferator-activated receptor gamma (Homo sapiens) (UniProt P37231); experiment: qHTS assay to identify small molecule agonists of the peroxisome proliferator-activated receptor gamma (PPARg) signaling pathway (AID 743094; active means well fitted activation curve with a large enough effect in the signal ratio in the repeat runs, not every such curve was filed as active; the % refers to the signal ratio)
How it was run: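 Stably transfected HEK293H cells (GeneBLAzer PPARg UAS-bla) were incubated with test substances for 17 h at 37C after a 5 h pre-incubation; beta-lactamase activity was then detected by FRET substrate fluorescence.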

[17] = qHTS assay for small molecule activators of the heat shock response signaling pathway (AID 743210; active means well fitted activation curve with a large enough effect in the signal ratio in the repeat runs, with a control signal flat, not every such curve was filed as active; the % refers to the signal ratio; further: series mostly up to about 63 µM)
How it was run: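 HSE-bla HeLa cells (beta-lactamase reporter under heat shock response elements) were exposed to compounds for 5 h at 37 C, then loaded with LiveBLAzer B/G FRET substrate for 2.5 h at room temperature before fluorescence reading.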

[18] = target: Peroxisome proliferator-activated receptor delta (Homo sapiens) (UniProt Q03181); experiment: qHTS assay to identify small molecule antagonists of the peroxisome proliferator-activated receptor delta (PPARd) signaling pathway (AID 743215; active means well fitted inhibition curve with a large enough effect in the signal ratio in the repeat runs, not every such curve was filed as active; the % refers to the signal ratio;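 further: cells stimulated with agonist L165041 at 300 nM final during compound exposure; series mostly up to about 62 µM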)
How it was run: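 Antagonist-mode beta-lactamase reporter screen: HEK293H cells with UAS-bla under PPARd control, stimulated by 300 nM L165041 (final) alongside test compound for 17 h at 37 C, then FRET fluorescence after 2 h substrate incubation.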

Measured: Potency

Peroxisome proliferator-activated receptor delta (Homo sapiens), sequence (Q03181 whole entry, looked up): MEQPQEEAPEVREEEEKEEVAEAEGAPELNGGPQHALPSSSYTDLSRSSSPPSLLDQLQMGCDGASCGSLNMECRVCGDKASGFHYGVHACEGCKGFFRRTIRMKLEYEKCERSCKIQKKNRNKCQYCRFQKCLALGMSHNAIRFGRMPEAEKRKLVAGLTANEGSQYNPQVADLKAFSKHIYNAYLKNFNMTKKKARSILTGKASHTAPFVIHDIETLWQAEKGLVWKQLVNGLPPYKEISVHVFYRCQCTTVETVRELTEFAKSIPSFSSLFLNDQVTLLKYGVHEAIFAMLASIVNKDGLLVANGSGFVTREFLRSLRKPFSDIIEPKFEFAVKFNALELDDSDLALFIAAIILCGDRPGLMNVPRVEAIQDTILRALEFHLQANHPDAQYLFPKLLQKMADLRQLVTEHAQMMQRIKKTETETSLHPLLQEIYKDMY
Vitamin D3 receptor (Homo sapiens), sequence (P11473 whole entry, looked up): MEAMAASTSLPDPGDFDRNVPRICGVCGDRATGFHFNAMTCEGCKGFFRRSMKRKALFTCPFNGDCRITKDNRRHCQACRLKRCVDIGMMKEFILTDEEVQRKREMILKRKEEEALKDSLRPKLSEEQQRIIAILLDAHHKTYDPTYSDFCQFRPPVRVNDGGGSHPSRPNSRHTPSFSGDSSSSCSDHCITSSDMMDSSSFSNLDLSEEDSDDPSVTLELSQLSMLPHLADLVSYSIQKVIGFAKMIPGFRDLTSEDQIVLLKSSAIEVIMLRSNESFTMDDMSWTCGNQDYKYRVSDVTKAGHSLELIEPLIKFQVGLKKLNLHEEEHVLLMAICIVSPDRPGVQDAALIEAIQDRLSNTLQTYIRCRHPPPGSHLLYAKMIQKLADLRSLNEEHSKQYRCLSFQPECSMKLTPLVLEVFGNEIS
Aryl hydrocarbon receptor (Homo sapiens), sequence (P35869 whole entry, looked up): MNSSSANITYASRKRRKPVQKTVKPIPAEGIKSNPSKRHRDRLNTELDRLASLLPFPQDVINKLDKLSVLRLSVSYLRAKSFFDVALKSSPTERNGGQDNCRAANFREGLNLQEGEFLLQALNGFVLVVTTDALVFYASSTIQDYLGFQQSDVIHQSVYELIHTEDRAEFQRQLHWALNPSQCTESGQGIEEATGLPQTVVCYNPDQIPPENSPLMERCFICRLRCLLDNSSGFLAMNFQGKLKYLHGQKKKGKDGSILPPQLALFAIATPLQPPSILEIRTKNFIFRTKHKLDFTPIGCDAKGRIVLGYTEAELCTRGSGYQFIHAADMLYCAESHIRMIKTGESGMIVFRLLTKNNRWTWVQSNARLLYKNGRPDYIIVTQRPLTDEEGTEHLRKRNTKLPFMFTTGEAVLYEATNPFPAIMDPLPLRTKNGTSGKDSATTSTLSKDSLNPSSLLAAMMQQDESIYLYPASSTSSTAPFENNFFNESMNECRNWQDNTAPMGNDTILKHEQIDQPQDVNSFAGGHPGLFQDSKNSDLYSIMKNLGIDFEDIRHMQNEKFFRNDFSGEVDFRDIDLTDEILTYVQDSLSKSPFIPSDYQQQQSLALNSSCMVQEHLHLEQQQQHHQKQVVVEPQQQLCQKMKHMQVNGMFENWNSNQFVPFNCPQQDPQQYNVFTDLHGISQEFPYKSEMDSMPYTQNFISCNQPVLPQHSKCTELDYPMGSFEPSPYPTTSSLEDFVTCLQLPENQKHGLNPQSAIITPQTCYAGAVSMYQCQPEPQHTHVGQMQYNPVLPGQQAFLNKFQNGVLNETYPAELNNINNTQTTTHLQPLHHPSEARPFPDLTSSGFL
Bile acid receptor (Homo sapiens), sequence (Q96RI1 whole entry, looked up): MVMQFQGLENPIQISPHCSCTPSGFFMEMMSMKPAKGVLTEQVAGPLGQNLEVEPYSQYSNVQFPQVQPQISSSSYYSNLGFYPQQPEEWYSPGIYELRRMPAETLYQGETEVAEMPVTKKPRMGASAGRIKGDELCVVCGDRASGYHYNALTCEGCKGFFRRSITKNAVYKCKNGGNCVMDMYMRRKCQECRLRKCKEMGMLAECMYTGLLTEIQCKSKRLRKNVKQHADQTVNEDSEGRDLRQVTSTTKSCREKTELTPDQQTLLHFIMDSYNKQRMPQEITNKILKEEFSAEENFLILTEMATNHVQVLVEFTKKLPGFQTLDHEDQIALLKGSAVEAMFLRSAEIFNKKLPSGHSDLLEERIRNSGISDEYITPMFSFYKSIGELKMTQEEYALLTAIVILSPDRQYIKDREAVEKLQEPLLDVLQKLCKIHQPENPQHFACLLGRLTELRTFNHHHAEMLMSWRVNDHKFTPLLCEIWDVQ
Peroxisome proliferator-activated receptor gamma (Homo sapiens), sequence (P37231 whole entry, looked up): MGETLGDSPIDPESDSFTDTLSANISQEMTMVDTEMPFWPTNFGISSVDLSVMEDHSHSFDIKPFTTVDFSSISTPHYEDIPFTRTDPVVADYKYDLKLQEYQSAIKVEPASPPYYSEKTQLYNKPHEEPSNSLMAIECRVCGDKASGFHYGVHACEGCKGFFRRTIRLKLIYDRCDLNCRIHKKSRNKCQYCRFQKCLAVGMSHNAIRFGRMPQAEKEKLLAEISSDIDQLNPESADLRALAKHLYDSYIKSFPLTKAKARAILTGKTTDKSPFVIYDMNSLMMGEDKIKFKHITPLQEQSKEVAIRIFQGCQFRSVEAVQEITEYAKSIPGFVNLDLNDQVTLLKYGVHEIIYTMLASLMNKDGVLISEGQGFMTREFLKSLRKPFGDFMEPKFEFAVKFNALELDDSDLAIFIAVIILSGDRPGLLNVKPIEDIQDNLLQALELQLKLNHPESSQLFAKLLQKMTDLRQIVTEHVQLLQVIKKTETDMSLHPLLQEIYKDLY

CC(=O)N1CCN(c2ccc(OC[C@H]3CO[C@](Cn4ccnc4)(c4ccc(Cl)cc4Cl)O3)cc2)CC1
inactive and 61.1 µM (active): [1]
active: [2] 6.68 µM | [4] 43.6 µM | [5] 61.1 µM | [6] 34.7 µM | [7] 27.5 µM | [8] 43.6 µM | [9] 49 µM | [10] 54.9 µM
inactive and 27.3 µM (active): [3]

CN(C)c1ccc(C2(c3ccc(N(C)C)cc3)OC(=O)c3cc(N(C)C)ccc32)cc1
inactive: [1] | [2] | [3] | [4] | [5] | [11] | [7] | [9] | [12]

CCN(CC)CCCC(C)Nc1c2ccc(Cl)cc2nc2ccc(OC)cc12 (configuration not stated)
inactive: [1] | [3] | [11]
active: [2] 9.44 µM | [5] 7.5 µM | [6] 11.9 µM | [7] 29.8 µM | [9] 13.3 µM

CCCCCCCCCCCC(=O)NCCCN(C)C
inactive: [2]
active: [1] 54.5 µM | [3] 54.5 µM | [5] 43.3 µM | [11] 49 µM | [6] 21.9 µM | [7] 38.9 µM | [9] 34.7 µM | [12] 27.5 µM

O=C(Oc1cccc2cccnc12)c1ccccc1
active: [1] 21.1 µM | [6] 3.35 µM | [7] 4.22 µM | [9] 9.44 µM | [10] 8.41 µM
inactive: [2] | [3] | [4] | [13] | [12]

CC(C)(C)NC(=O)[C@@H]1C[C@@H]2CCCC[C@@H]2CN1C[C@@H](O)[C@H](Cc1ccccc1)NC(=O)[C@H](CC(N)=O)NC(=O)c1ccc2ccccc2n1
active: [1] 11.9 µM and 13.9 µM | [3] 26.6 µM and 22 µM | [4] 49.6 µM | [6] 35.1 µM | [7] 44.2 µM | [9] 55.7 µM
inactive: [2] | [13] | [14]

COc1ccc(C(=O)/C(Br)=C\C(=O)O)cc1
inactive: [2] | [3] | [11] | [6] | [7] | [9] | [10]
active: [1] 17.2 µM

O=C(OC[C@H]1O[C@@H](OC(=O)c2cc(O)c(O)c(OC(=O)c3cc(O)c(O)c(O)c3)c2)[C@H](OC(=O)c2cc(O)c(O)c(OC(=O)c3cc(O)c(O)c(O)c3)c2)[C@@H](OC(=O)c2cc(O)c(O)c(OC(=O)c3cc(O)c(O)c(O)c3)c2)[C@@H]1OC(=O)c1cc(O)c(O)c(OC(=O)c2cc(O)c(O)c(O)c2)c1)c1cc(O)c(O)c(OC(=O)c2cc(O)c(O)c(O)c2)c1
active: [1] 18.8 µM | [3] 21.1 µM and 16.5 µM | [7] 13.2 µM
inactive: [2] | [9] | [10] | [15]

CCCCCCCC[P+](CCCCCCCC)(CCCCCCCC)CCCCCCCC
active: [1] 9.63 µM | [3] 19.2 µM | [4] 4.34 µM | [11] 5.46 µM | [6] 5.46 µM | [7] 7.71 µM | [9] 8.65 µM
inactive: [2]

Oc1cccc(-c2c3nc(c(-c4cccc(O)c4)c4ccc([nH]4)c(-c4cccc(O)c4)c4nc(c(-c5cccc(O)c5)c5ccc2[nH]5)CC4)C=C3)c1
active: [1] 29.8 µM and 21.1 µM | [3] 26.6 µM and 29.8 µM | [4] 29.8 µM | [6] 13.3 µM | [9] 21.1 µM
inactive: [2] | [5] | [11]

CCCCN(CCCC)c1ccc(C(=O)c2ccccc2C(=O)O)c(O)c1
inactive: [1] | [2] | [3] | [14]
active: [4] 44.1 µM | [11] 62.2 µM | [6] 44.1 µM | [7] 44.1 µM | [10] 44.1 µM

Cc1cc(O)c(Cl)c(C)c1Cl
active: [1] 61.1 µM | [5] 30.6 µM | [11] 38.9 µM | [6] 43.6 µM | [8] 49 µM | [9] 49 µM
inactive: [2] | [16] | [15]

CC(=O)S[C@@H]1CC2=CC(=O)CC[C@]2(C)[C@H]2CC[C@@]3(C)[C@@H](CC[C@@]34CCC(=O)O4)[C@H]12
inactive: [1] | [2] | [3] | [17] | [6] | [7] | [9]

C[C@H](CCC(=O)O)[C@H]1CC[C@H]2[C@@H]3CC[C@@H]4C[C@H](O)CC[C@]4(C)[C@H]3CC[C@]12C
inactive: [1] | [2] | [3] | [18] | [8]
active: [4] 21.8 µM and 49 µM
inactive and 43.6 µM (active): [10]
inactive and 54.9 µM (active): [6]

CCCCCCCCCOC(=O)c1ccc(O)cc1
inactive: [2] | [3]
active: [1] 30.2 µM | [5] 60.3 µM | [11] 24.2 µM | [6] 27.1 µM | [7] 24.2 µM | [9] 48.3 µM | [10] 43 µM

Cc1[nH]cnc1C[C@H]1CCc2c(C)c3ccccc3n2C1=O
active: [4] 19 µM | [5] 53.1 µM
inactive: [1] | [2] | [3] | [18] | [8] | [10] | [15]
